The values that follow come from PubChem BioAssay AID1030 (National Center for Advancing Translational Sciences (NCATS), 2008).

Out of some 220,000 compounds screened, about 16,000 (7.3%) were called active. About 25% were inconclusive and are not listed. The call rests on the fitted dose curve; in most records, active means well fitted inhibition curve with a large enough effect (not every such curve was filed as active); inconclusive means small, poorly fitted or top-dose-only effect, or another doubt; inactive means no such curve, though single readings can be large or run the other way. The list comes from a sample in which actives are over-represented; it also holds similar structures and randomly drawn compounds. Entries that show only a call come without a potency.
Potency means the concentration at half of the fitted maximal effect.

The test deals with Aldehyde dehydrogenase 1A1 (Homo sapiens) (UniProt P00352). The test can be described thus: qHTS Assay for Inhibitors of Aldehyde Dehydrogenase 1 (ALDH1A1). The conditions noted are these: Purified ALDH1A1, NADH fluorescence, propionaldehyde substrate; series mostly up to 75.3 µM. For orientation: qHTS replaces the single test concentration by a dilution series.
Aldehyde dehydrogenase 1A1 (Homo sapiens), sequence (P00352 whole entry, looked up): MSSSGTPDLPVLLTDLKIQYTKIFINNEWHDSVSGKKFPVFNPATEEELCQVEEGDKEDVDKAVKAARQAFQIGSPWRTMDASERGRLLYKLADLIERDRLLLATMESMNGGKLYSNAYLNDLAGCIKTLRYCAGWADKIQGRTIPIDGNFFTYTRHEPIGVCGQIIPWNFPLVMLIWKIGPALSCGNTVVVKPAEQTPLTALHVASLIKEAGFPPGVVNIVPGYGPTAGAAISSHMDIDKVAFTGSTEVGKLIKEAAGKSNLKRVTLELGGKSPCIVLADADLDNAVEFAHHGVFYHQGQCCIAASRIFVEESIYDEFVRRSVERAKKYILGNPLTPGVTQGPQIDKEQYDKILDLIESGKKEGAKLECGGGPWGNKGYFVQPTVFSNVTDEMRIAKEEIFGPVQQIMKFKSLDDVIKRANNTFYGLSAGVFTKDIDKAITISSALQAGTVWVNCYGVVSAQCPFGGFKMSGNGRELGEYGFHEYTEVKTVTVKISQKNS
Take `COc1ccc(-c2nn(-c3ccccc3)cc2/C=C\C(=O)N2CCOCC2)cc1[N+](=O)[O-]`: the Potency entry is “inactive”.
As to `O=C(NNc1ccccn1)c1ccc(Cl)nc1`, the Potency entry was “inactive”.
Take `Cc1csc(NC(=O)CSc2ccc(-c3ccc(F)cc3)nn2)n1`: the Potency result is “inactive”.
Take `COc1ccc(OCc2n[nH]c(=S)n2N)cc1`: the Potency is 4.47 µM (active).
`Cc1cc(C=O)c(C)n1-c1ccc(NC2CCCCC2)c([N+](=O)[O-])c1`: the Potency is 5.62 µM (active).
The same measure for `CCOC(=O)c1csc(NC(=O)Nc2cccc(OC)c2)n1`: “inactive”.
As for `N#C/C(=C/c1cccc([N+](=O)[O-])c1)c1nnc2n1CCCCC2`, the Potency was 20 µM (active).
As for `COC(=O)Cc1ccc(Oc2ncc(C(F)(F)F)cc2Cl)cc1`, the entry is “inactive”; as for `CSc1nsc(SC)c1NC(=O)OC1CCCCC1`, 20 µM (active); as for `COc1ccc(-n2nc(C(=O)Nc3cc(OC)c(OC)c(OC)c3)c3ccccc3c2=O)c(OC)c1`, “inactive”.
Take `Cc1nc(-c2ccccc2)sc1C(=O)/C=C/c1ccccc1`: the Potency is 3.55 µM (active).
The same measure for `C=C(Cl)COC(=O)C1C2C=CC(C2)C1C(=O)O` (stereo not drawn): 17.8 µM (active).
Turning to `CCCCCc1nnc(NC(=O)c2ccc(=O)n(C)n2)s1`, the Potency entry was “inactive”.
On to `CCC(C)NC(=O)c1nn(C)c(=O)c2ccccc12` (stereo not drawn), for which the Potency entry was “inactive”.
For `CCOC(=O)C1(Cc2ccc(Cl)cc2)CCN(C(=O)C2=NNC(=O)CC2)CC1`, the Potency result is “inactive”.
The same measure for `COCCn1c(N)c(N(Cc2ccccc2)C(=O)C2CCCCC2)c(=O)[nH]c1=O`: “inactive”; for `CCC(C)NC(=O)CN(C1CCCCC1)S(C)(=O)=O` (stereo not drawn): “inactive”; for `Cc1c(N=Nc2ccc(N(C)C)cc2)c(=O)n(-c2ccccc2)n1C`: “inactive”.
As for `O=C(N/N=C/c1ccc([N+](=O)[O-])cc1)C(=O)N1CCCC1`, the Potency entry was “inactive”.
As to `COCCCN1C(=O)C(=O)/C(=C(/O)c2ccc3c(c2)CC(C)O3)C1c1cccnc1` (stereo not drawn), the Potency was 39.8 µM (active).
The same measure for `Cc1noc(C)c1-c1nc(CSc2ccc(Cl)cc2)no1`: “inactive”; for `CSc1nc2ccc(NC(=O)c3c(F)cccc3F)cc2s1`: “inactive”.
Turning to `O=C(NCc1ccco1)c1nn2cccnc2c1Cl`, the Potency result is “inactive”.
In the case of `O=C(CN1CCN(c2ncccn2)CC1)Nc1ccccc1C(F)(F)F`, the Potency entry is “inactive”.
Consider `O=C(O)CCCC(=O)Nc1ccc(Oc2cccc(C(F)(F)F)c2)nc1`, for which the Potency result was “inactive”.
Regarding `Cc1nn2cc(-c3ccc(Cl)cc3)cnc2c1Br`, the Potency result is “inactive”.
As for `Oc1ccccc1N1CCN(C(=S)NCc2ccccc2)CC1`, the entry is “inactive”.
The same measure for `Clc1cccc(N=C2NN=C(c3ccc4c(c3)OCCO4)CS2)c1`: 28.2 µM (active); for `COc1ccc(/C=N/N=C2/C(=O)Nc3ccccc32)cc1O`: “inactive”.
For `Cc1cc(C)c2c(-n3cccc3)c(NC(=O)OCc3ccccc3)sc2n1`, the Potency result was “inactive”.
As to `CCCCn1c(SCC(=O)NCCc2ccc(OC)c(OC)c2)nc2c1c(=O)n(C)c(=O)n2C`, the Potency entry is “inactive”.
The same measure for `Cn1cc(CN2CCCCC2c2ccccn2)c(-c2ccc3c(c2)OCCO3)n1` (stereo not drawn): “inactive”; for `COc1ccccc1CC(=O)Nc1ccc(F)cc1F`: “inactive”; for `O=C(CSc1nnc(-c2ccco2)n1Cc1ccccc1)NC(=O)NCc1ccco1`: 15.8 µM (active).
Consider `CCc1ccc(N2CC(O)=C(c3nc4ccccc4c(=O)[nH]3)C2=N)cc1`, for which the Potency entry was “inactive”.
In the case of `CCOc1ccc(C2C(C(=O)O)c3ccccc3C(=O)N2CCN2CCOCC2)cc1` (stereo not drawn), the Potency result is “inactive”.
On to `COCCCNC(NC(=O)c1ccc(OC)cc1)C(Cl)(Cl)Cl` (stereo not drawn), for which the Potency entry is “inactive”.
For `CC(C)OCCCNC(=S)N1CCC(C(=O)c2ccc3c(c2)OCCO3)CC1`, the Potency entry is “inactive”.
For the compound `CC(C)OCCCNc1nc2c(c(=O)n(Cc3ccccc3F)c(=O)n2C)n1C`, the Potency result was “inactive”.
The same measure for `O=c1cnnc(Nc2ccccc2F)[nH]1`: “inactive”.
Consider `O=C(CCc1nnc(CCCCc2ccccc2)o1)NC(c1cccnc1)C(F)(F)F` (stereo not drawn), for which the Potency entry was “inactive”.
As for `CC(C)[C@@H]1NC(=O)c2cc([N+](=O)[O-])cc(I)c2NCCC[C@@H](C(=O)NC(CC(=O)O)C(N)=O)NC(=O)[C@H](CO)NC1=O` (stereo partly drawn), the entry is “inactive”; as for `COc1ccccc1C1C(C#N)=C(N)Oc2c1c(-c1ccccc1)nn2-c1ccccc1` (stereo not drawn), “inactive”; as for `COc1ccccc1/C=C/C=N/n1c(-c2ccc(Cl)cc2Cl)n[nH]c1=S`, 20 µM (active).
As for `Cc1cc(C)cc(NC(=S)NCc2ccc(F)cc2)c1`, the entry is “inactive”; as for `Fc1cccc(Cc2noc(CN3CCN(c4cnccn4)CC3)n2)c1`, “inactive”; as for `Cc1ccc(SCC(=O)c2sc(-c3ccccc3)nc2C)cc1`, “inactive”.
On to `Cc1ccc(S(=O)(=O)/N=S(\C)C(C)C)cc1` (stereo not drawn), for which the Potency result was “inactive”.
As to `OCCC#Cc1ccc(CN2CCN(Cc3ccsc3)C(CCO)C2)cc1` (stereo not drawn), the Potency entry is “inactive”.
In the case of `COc1ccc(C2OC(=O)CC2C(=O)NC(C)C)cc1` (stereo not drawn), the Potency is 15.8 µM (active).
As for `COc1ccc(C(CC(=O)Nc2ccc(C)cc2)NC(=O)C(F)(F)F)cc1` (stereo not drawn), the entry is “inactive”; as for `Cn1c(CO)cnc1SCc1ccccc1`, “inactive”; as for `CC(NC(=O)COC(=O)c1cc(=O)[nH]c2ccccc12)c1ccccc1` (stereo not drawn), “inactive”.
The same measure for `Cc1ccc(NC(=S)N(CCN2CCCCC2)Cc2ccco2)cc1C`: “inactive”; for `O=C(CCc1ccc(S(=O)(=O)N2CCOCC2)cc1)NN=C1CCCCCCC1`: “inactive”; for `O=C(O)/C=C/c1ccc(OCCCF)cc1`: “inactive”.
As for `CCc1ccc(OCC(=O)OCC(=O)c2c(N)n(C)c(=O)n(C)c2=O)cc1`, the entry is “inactive”; as for `Cn1cc(CCC(=O)NCc2ccc3c(c2)OCO3)c2ccccc21`, “inactive”; as for `C=CCNC(=O)COC(=O)CNC(=O)c1cc(Cl)cc([N+](=O)[O-])c1`, “inactive”.
As to `O=C(Nc1cccnc1)c1ccc2c(c1)OCO2`, the Potency entry was “inactive”.
Consider `O=C(N/N=C1\CCSC1)c1cc(Cl)ccc1O`, for which the Potency entry was “inactive”.
Consider `CCOc1cccc(/C=N/N2C(=O)CSC2=S)c1O`, for which the Potency was 7.08 µM (active).
For `CC1(C)CC(=O)C(C=NCc2cccnc2)=C(O)C1`, the Potency result was “inactive”.
As for `CNc1ccc(SC#N)cc1`, the figure is 8.91 µM (active).
The same measure for `Cn1nc(C(C)(C)C)c(NC(=O)c2sccc2Cl)c1C(C)(C)C`: “inactive”; for `COc1cc(C2CC(=O)c3cnc(NC(C)=O)nc3C2)cc(OC)c1OC` (stereo not drawn): “inactive”; for `CCn1c(SCC(=O)NCC2CCCO2)nc2cc(S(=O)(=O)N3CCCCC3)ccc21` (stereo not drawn): “inactive”.
Regarding `O=C(CN1CCN(c2ccccc2F)CC1)c1ccc2c(c1)OCO2`, the Potency is 14.1 µM (active).
